Experimental data: PubChem BioAssay AID463 (The Scripps Research Institute Molecular Screening Center, 2006)
About 710 (1.3%) of roughly 56,000 compounds were called active.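 How the source made its calls: active means inhibition above the mean inhibition of all tested compounds plus 3 SD (cut at about 28% in these data); inactive means the rest.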 The full list was thinned out, with actives kept by preference.

Assay: Jurkat cell viability reduction – Jurkat E6.1, 60K MLSMR library, cytotoxicity control, primary screen (AID 463)
Details: Jurkat E6.1 viability, ATP luminescence, 48 h; at 4 µM; stronger effect = higher value

| SMILES | inhibition |
| --- | --- |
| COC(=O)COc1ccc(S(=O)(=O)N2CCOCC2)cc1 | -6.6% (inactive) |
| CCN(c1ccccc1)S(=O)(=O)c1ccc(N)cc1 | -3.3% (inactive) |
| CCCC(=O)Nc1ccc(C(=O)NCCCn2ccnc2)cc1 | -15.7% (inactive) |
| CCOC(=O)N1CCN(C(=O)C2CC(c3ccc(F)cc3)=NO2)CC1 (configuration not stated) | -1.7% (inactive) |
| NC(=O)CSC1=Nc2ccccc2C2=NC(CCC(=O)NCc3ccc(F)cc3)C(=O)N12 (configuration not stated) | 4.5% (inactive) |
| Cc1ccc(S(=O)(=O)N2CCCC2CO)cc1 (configuration not stated) | -3.1% (inactive) |
| COc1cc(NS(=O)(=O)c2ccc(NC(C)=O)cc2)cc(OC)c1 | 37.3% (active) |
| Cc1ccc(C2c3c(oc4ccc(C)cc4c3=O)C(=O)N2CCCN2CCOCC2)cc1 (configuration not stated) | 3.9% (inactive) |
| CCc1cc(=O)oc2cc(OCC(=O)N3CCCc4ccccc43)ccc12 | -8.4% (inactive) |
| O=C1c2ccccc2-c2ncnc3c(N4CCOCC4)cc(N4CCOCC4)c1c23 | 6.4% (inactive) |
| CCOc1ccc(-c2nnc(-c3ccco3)o2)cc1 | 8.6% (inactive) |
| O=C(Nc1ccccc1C(F)(F)F)c1cc(-c2ccc(O)cc2)on1 | 16.9% (inactive) |
| CCc1ccc(N(CC)c2ncnc3nc[nH]c23)cc1 | 0.9% (inactive) |
| O=C(Nc1cccc(F)c1)c1ccc(S(=O)(=O)N2CCCC2)cc1 | 1.7% (inactive) |
| Cn1c(=O)cc(OCCCC(=O)N2CCN(Cc3ccc4c(c3)OCO4)CC2)c2ccccc21 | 1.1% (inactive) |
| CC1(C)CC(=O)C(C=NCCC2=CCCCC2)=C(O)C1 | 2% (inactive) |
| CC(C)(O)C#Cc1ccc(C(=O)N2CCC(C(N)=O)(N3CCCCC3)CC2)cc1 | -6.2% (inactive) |
| CCOC(=O)CNC(=O)CSc1nnnn1-c1cc(C)ccc1C | -1.2% (inactive) |
| CCOC(=O)CSc1nnc(CNc2nc(-c3ccccc3)cs2)n1C | 0% (inactive) |
| CCN1CCCC1CNc1ncnc2c1[nH]c1ccc(F)cc12 (configuration not stated) | 3.2% (inactive) |
| O=C1CCCN1CCCNc1ncnc2c1[nH]c1ccccc12 | 2.2% (inactive) |
| COc1ccc(N(Cc2cc3cc(OC)ccc3[nH]c2=O)S(C)(=O)=O)cc1 | 8.7% (inactive) |
| Cc1nc2ccc(NC(=O)N3CCC(c4ccccc4)C3)cc2nc1C (configuration not stated) | -3.3% (inactive) |
| Cc1ccccc1OCC(=O)Nc1ccc(N2CCN(C(=O)C(C)C)CC2)c(Cl)c1 | 30.2% (active) |
| COc1ccc(C(=O)Nc2ccc(S(=O)(=O)Nc3onc(C)c3C)cc2)cc1OC | -3.3% (inactive) |

| SMILES | inhibition |
| --- | --- |
| COc1nc(Oc2ccc(=O)n(C)n2)nc(N(C)C)n1 | 4.9% (inactive) |
| OCCNCCCCOc1ccccc1F | 3% (inactive) |
| CC1CCCCN1S(=O)(=O)c1ccc(C(=O)Nc2nnc(-c3cccs3)o2)cc1 (configuration not stated) | 101% (active) |
| COc1ccc(Nc2oc(-c3ccccc3Cl)nc2C#N)cc1 | 85.4% (active) |
| O=C(CSc1nnc(-c2ccco2)n1-c1ccccc1)NCCc1ccccc1 | 0.2% (inactive) |
| C=CCNC(=O)CCCOc1cccc(C)c1 | 4.8% (inactive) |
| COc1ccc(CCN2C(=O)c3[nH]nc(-c4ccccc4O)c3C2c2ccc(C)cc2)cc1OC (configuration not stated) | 11.1% (inactive) |
| COc1ccc(N2C(=O)C3CCCN3C2c2cccs2)cc1 (configuration not stated) | -7.9% (inactive) |
| COc1ccc(CCNS(=O)(=O)c2ccc(C(=O)NCc3ccco3)cc2)cc1OC | 0.2% (inactive) |
| O=C(Cn1cnc2c(cnn2-c2ccc(F)cc2)c1=O)NCCc1ccccc1 | -3% (inactive) |
| CCOc1cccc(-c2nnc3sc(COc4ccc(OC)cc4)nn23)c1 | -3% (inactive) |
| Nc1c(C(=O)NCc2ccccc2)nnn1Cc1cccc(Cl)c1 | 83.8% (active) |
| Cc1ccccc1CN1CCN(C(=O)c2cccc(F)c2)CC1 | -5% (inactive) |
| COCCNCCOCCOc1cccc(OC)c1 | 5.4% (inactive) |
| COc1ccccc1NC(=O)CN1CCN(S(=O)(=O)c2ccc(Br)cc2)CC1 | -0.3% (inactive) |
| COc1ccccc1CNC(=O)C1CCN(S(C)(=O)=O)CC1 | -5.6% (inactive) |
| COc1ccc(CCNC(=O)CCCCn2c(=O)[nH]c3ccccc3c2=O)cc1OC | -5.9% (inactive) |
| Cn1c(CN2CCOCC2)nc2cc(NC(=O)c3ccc(Cl)cc3)ccc21 | 86.9% (active) |
| Cc1cc(NC(=O)CSCc2nc(-c3cccc(Cl)c3)oc2C)no1 | 0.8% (inactive) |
| CCOc1cc(NC(=O)c2ccco2)c(OCC)cc1NC(=O)COc1ccccc1 | 0.4% (inactive) |
| Cc1ccc2[nH]c(=O)c(COC(=O)c3ccccn3)cc2c1 | -6.3% (inactive) |
| Cc1cc(C)nc(NC(=O)C(C)N2C(=O)c3ccccc3C2=O)n1 (configuration not stated) | -2.7% (inactive) |
| CN(C)S(=O)(=O)c1cccc(C(=O)Nc2cccnc2)c1 | -3% (inactive) |
| CCOc1cc(-c2noc(CCC(=O)N3CCOCC3)n2)ccc1OC | -6.2% (inactive) |
| Cc1nnc(N(Cc2ccco2)C(=O)c2ccno2)s1 | -0.7% (inactive) |

| SMILES | inhibition |
| --- | --- |
| CC1=NC2(CCCc3c2no[n+]3[O-])N(O)C1(C)C (configuration not stated) | 12.1% (inactive) |
| O=C(c1cccc(S(=O)(=O)N2CCOCC2)c1)N1CCOCC1 | 0% (inactive) |
| C=CCn1c(=N)n(CC(O)COc2ccc(OC)cc2)c2ccccc21 (configuration not stated) | -0.5% (inactive) |
| O=C(Oc1cccnc1)c1cc2ccccc2oc1=O | 4.5% (inactive) |
| O=C(Nc1ccc(S(=O)(=O)N2CCCC2)cc1Cl)C1=COCCO1 | 10.5% (inactive) |
| CCOC(=O)N1CCN(S(=O)(=O)c2ccc(C(=O)Nc3ccc(F)cc3F)cc2)CC1 | 84.2% (active) |
| COc1cc(Cl)c(S(=O)(=O)n2cnc(C)c2)cc1Cl | 2.3% (inactive) |
| Cc1ccc(S(=O)(=O)C2(S(=O)(=O)c3ccc(C)cc3)CCCC2)cc1 | 84% (active) |
| COc1cccc(OC)c1C(=O)Nc1nnc(C(C)C)s1 | 5.1% (inactive) |
| CCC(c1nnnn1Cc1ccccc1)N(Cc1cc2cc(OC)ccc2[nH]c1=O)CC1CCCO1 (configuration not stated) | -4.6% (inactive) |
| CCOC(=O)c1cnc(-n2nc(C)cc2C)nc1Nc1cccc(C(C)=O)c1 | 2.3% (inactive) |
| CCC(=O)c1ccc(OCC(O)CN2C(=O)NC(C)(C)C2=O)cc1 (configuration not stated) | -6.4% (inactive) |
| Cc1cccc(NC(=O)COc2ccccc2C)n1 | 8.1% (inactive) |
| CCN(CC)S(=O)(=O)c1cccc(C(=O)Nc2ccccc2)c1 | 29.7% (active) |
| COC(=O)C1C(=O)c2c([nH]c(C(=O)OCCSC)c2C)CC1C (configuration not stated) | -3.9% (inactive) |
| COc1cc(C2C(C#N)=C(C)NC3=C2C(=O)CC(C)(C)C3)ccc1O (configuration not stated) | 5% (inactive) |
| C=CCn1cnc2scc(-c3ccccc3)c2c1=O | -3% (inactive) |
| Cc1cc(C(=O)OCC(=O)NCc2ccco2)c(C)n1-c1ccccc1 | 75.4% (active) |
| Cc1cc(C)n(-c2ccc(Cl)c(C(=O)O)n2)n1 | -4.6% (inactive) |
| O=C(Nc1cc(N2CCOCC2)ncn1)NC1(C(F)(F)F)Oc2ccc(Cl)cc2O1 (configuration not stated) | 72.6% (active) |
| NC(=O)c1ccsc1NC(=O)c1ccco1 | -2.4% (inactive) |
| Cc1ccc2nc(-c3ccc(SCC(=O)Nc4cc(C)on4)nc3)[nH]c2c1 | -5.8% (inactive) |
| CCCc1[nH]nc2c1C(c1ccc(OC(=O)c3ccco3)cc1)C(C#N)=C(N)O2 (configuration not stated) | 0.7% (inactive) |
| Nc1nonc1-c1nc2ccccc2n1Cc1ccc(F)cc1 | 20.3% (inactive) |
| Cc1cc(/C=N/n2cnnc2)c(C)n1-c1ccc2ncccc2c1 | 1% (inactive) |

| SMILES | inhibition |
| --- | --- |
| O=C(Nc1ccc2c(c1)nc1n2CCCCC1)c1cc(S(=O)(=O)N2CCOCC2)ccc1Cl | 34.5% (active) |
| CCCCN=C(N)/C(C(=O)OCC)=C(\O)c1ccc(OC)cc1 | -0.7% (inactive) |
| CCCCNC(=O)CSc1nccn1Cc1ccccc1 | -7.9% (inactive) |
| CCOC(=O)C1CCN(C(c2cc3cc(C)cc(C)c3[nH]c2=O)c2nnnn2C2CCCCC2)CC1 (configuration not stated) | -0.3% (inactive) |
| COc1ccc(Cn2nnc3c(=O)[nH]c(C4CCN(C(=O)c5ccccc5Cl)CC4)nc32)cc1 | -2.8% (inactive) |
| CC1CN(c2cc(=O)n(-c3cccc(Br)c3)c(=O)[nH]2)CC(C)O1 (configuration not stated) | 1.2% (inactive) |
| Cc1cc(C)nc(NC(=O)Nc2ccccc2C(F)(F)F)n1 | 45.2% (active) |
| Cc1cccc(NC(=O)c2ccccc2NC(=O)C(C)(C)C)n1 | 2.6% (inactive) |
| COC(=O)c1ccc(OC(=O)c2nn(C)cc2Cl)c(OC)c1 | 2.9% (inactive) |
| CCn1nnc(NC(=O)c2cc(Cl)c(OC)c(Cl)c2)n1 | -2% (inactive) |
| CCOc1ccc(Cn2nnc(C(=O)NCc3ccccc3)c2N)cc1 | 2.3% (inactive) |
| O=C(CSc1nnc(-c2cccs2)n1-c1ccccc1)NCc1ccco1 | -1.7% (inactive) |
| CCOc1cc(CN2CCN(C(=O)CC(C)C)CC2)ccc1OC | -0.1% (inactive) |
| COc1ccc2[nH]c3ccc(OC)cc3c2c1 | -4.4% (inactive) |
| CC1CCCN(Cc2nc3c(c(=O)n(C)c(=O)n3C)n2Cc2cccc3ccccc23)C1 (configuration not stated) | -3.6% (inactive) |
| O=C(c1cccc(C(=O)N2CCN(c3ccc(F)cc3)CC2)c1)N1CCN(c2ccc(F)cc2)CC1 | 37.4% (active) |
| O=C1CCC(C(=O)Nc2ccc(OC(F)F)cc2)N1 (configuration not stated) | 0.7% (inactive) |
| Nc1nnc(SCCN2C(=O)c3ccccc3S2(=O)=O)s1 | -1% (inactive) |
| COc1ccc(-c2cc(C(F)(F)F)n3nc(C(=O)N4CCOCC4)c(Cl)c3n2)cc1 | -9.2% (inactive) |
| CC(=O)OC(C(=O)NCCc1ccccc1)c1cccnc1 (configuration not stated) | -5.8% (inactive) |
| CC(=O)Nc1cccc(Oc2cc(C#N)c(C#N)cc2N2CCOCC2)c1 | 1.2% (inactive) |
| CC(C)Cc1cc(C(=O)Nc2cc(Br)ccc2O)no1 | 60.7% (active) |
